Whole data set: some 16,000 sequences, median “rpm ratio (pull-down/input)” near 0.5, cut for the highest 2% near 5.5. For the sample, the highest values were picked, then their nearest neighbours and some sequences at random.

The target of this assay is T1, MBP-FoxP3dN (Mus musculus, UniProt Q99JB6 188-423).
T1 sequence: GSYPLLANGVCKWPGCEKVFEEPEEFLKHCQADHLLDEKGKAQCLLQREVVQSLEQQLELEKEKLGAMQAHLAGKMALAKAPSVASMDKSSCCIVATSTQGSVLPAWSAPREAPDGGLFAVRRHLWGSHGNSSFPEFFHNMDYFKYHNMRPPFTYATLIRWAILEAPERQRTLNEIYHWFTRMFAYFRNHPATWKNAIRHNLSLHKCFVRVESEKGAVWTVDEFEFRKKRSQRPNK
As to the kind of experiment: PD-seq (MBP pull-down with sequencing); 20 mM Tris-HCl pH 7.5, 100 mM NaCl, 1.5 mM MgCl2, 0.4 uM protein, 0.1 uM dsDNA library, 30 min, room temperature, amylose pull-down; high values mean tight binding. The settings on record: protein: recombinant; tags: His6-MBP; chain copies: 2; dsDNA, one strand shown. The essentials: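 Amylose resin was used to capture complexes formed during 30 min at room temperature in Tris pH 7.5 buffer with NaCl and MgCl2 between 0.4 µM His6-MBP-tagged mouse FoxP3 or FoxP1 fragment lacking the N-terminus, expressed in E. coli, and 0.1 µM Klenow-filled double-stranded degenerate DNA library. After three washes, the DNA was released with proteinase K, barcoded by PCR and sequenced on Illumina. Binding is pooled-replicate reads-per-million enrichment, pull-down over input.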
In the case of “GATGATTGTTCTCCCAGCTGATGAATTGCTGATGTCGAGTAAACAAATTTTCCTAATCTTTCTGTTCAAGCGCCATCTAC”, the binding signal is 0.843 RPM ratio (pull-down/input).

Turning to “GATGATTGTTCTCCCAGCTGATGAATTAGAAGGATCGAGTAAACAAATTTTCCTAATCTTTCTGTTCAAGCGCCATCTAC”, the binding signal is 0.225 RPM ratio (pull-down/input).

For “GATGATTGTTCTCCCAGCTGATGAATTGCGCCATTCGAGTAAACAAATTTTCCTAATCTTTCTGTTCAAGCGCCATCTAC”, the binding signal is 6.51 RPM ratio (pull-down/input).

“GATGATTGTTCTCCCAGCTGATGAATTTTCTTTGTCGAGTAAACAAATTTTCCTAATCTTTCTGTTCAAGCGCCATCTAC”: the binding signal was 1.15 RPM ratio (pull-down/input).

In the case of “GATGATTGTTCTCCCAGCTGATGAATTTTGCGGATCGAGTAAACAAATTTTCCTAATCTTTCTGTTCAAGCGCCATCTAC”, the binding signal is 0.597 RPM ratio (pull-down/input).

For the sequence “GATGATTGTTCTCCCAGCTGATGAATTTTTAGCATCGAGTAAACAAATTTTCCTAATCTTTCTGTTCAAGCGCCATCTAC”, the binding signal is 0.918 RPM ratio (pull-down/input).

Turning to “GATGATTGTTCTCCCAGCTGATGAATTTATTGTTTCGAGTAAACAAATTTTCCTAATCTTTCTGTTCAAGCGCCATCTAC”, the binding signal was 6.4 RPM ratio (pull-down/input).

As to “GATGATTGTTCTCCCAGCTGATGAATTCTGTATATCGAGTAAACAAATTTTCCTAATCTTTCTGTTCAAGCGCCATCTAC”, the binding signal is 5.72 RPM ratio (pull-down/input).

As to “GATGATTGTTCTCCCAGCTGATGAATTTGTGCGCTCGAGTAAACAAATTTTCCTAATCTTTCTGTTCAAGCGCCATCTAC”, the binding signal was 1.87 RPM ratio (pull-down/input).

“GATGATTGTTCTCCCAGCTGATGAATTGCTATTTTCGAGTAAACAAATTTTCCTAATCTTTCTGTTCAAGCGCCATCTAC”: the binding signal is 1.47 RPM ratio (pull-down/input).

Take “GATGATTGTTCTCCCAGCTGATGAATTGCTTATTTCGAGTAAACAAATTTTCCTAATCTTTCTGTTCAAGCGCCATCTAC”: the binding signal was 2.46 RPM ratio (pull-down/input).

“GATGATTGTTCTCCCAGCTGATGAATTTTTCTACTCGAGTAAACAAATTTTCCTAATCTTTCTGTTCAAGCGCCATCTAC”: the binding signal is 0.279 RPM ratio (pull-down/input).

Regarding “GATGATTGTTCTCCCAGCTGATGAATTTACTGGCTCGAGTAAACAAATTTTCCTAATCTTTCTGTTCAAGCGCCATCTAC”, the binding signal is 0.472 RPM ratio (pull-down/input).

As to “GATGATTGTTCTCCCAGCTGATGAATTTGTTATCTCGAGTAAACAAATTTTCCTAATCTTTCTGTTCAAGCGCCATCTAC”, the binding signal was 7.03 RPM ratio (pull-down/input).

For “GATGATTGTTCTCCCAGCTGATGAATTCCCATGGTCGAGTAAACAAATTTTCCTAATCTTTCTGTTCAAGCGCCATCTAC”, the binding signal was 0.262 RPM ratio (pull-down/input).

In the case of “GATGATTGTTCTCCCAGCTGATGAATTCTTTGCATCGAGTAAACAAATTTTCCTAATCTTTCTGTTCAAGCGCCATCTAC”, the binding signal is 0.99 RPM ratio (pull-down/input).

For the sequence “GATGATTGTTCTCCCAGCTGATGAATTTGTTGGGTCGAGTAAACAAATTTTCCTAATCTTTCTGTTCAAGCGCCATCTAC”, the binding signal is 7.61 RPM ratio (pull-down/input).

Regarding “GATGATTGTTCTCCCAGCTGATGAATTGTTATCCTCGAGTAAACAAATTTTCCTAATCTTTCTGTTCAAGCGCCATCTAC”, the binding signal was 2.64 RPM ratio (pull-down/input).

Take “GATGATTGTTCTCCCAGCTGATGAATTTTAGGCCTCGAGTAAACAAATTTTCCTAATCTTTCTGTTCAAGCGCCATCTAC”: the binding signal is 0.444 RPM ratio (pull-down/input).

With “GATGATTGTTCTCCCAGCTGATGAATTGGCCCGGTCGAGTAAACAAATTTTCCTAATCTTTCTGTTCAAGCGCCATCTAC”, the binding signal is 0.201 RPM ratio (pull-down/input).

Regarding “GATGATTGTTCTCCCAGCTGATGAATTTTTGTCATCGAGTAAACAAATTTTCCTAATCTTTCTGTTCAAGCGCCATCTAC”, the binding signal is 0.666 RPM ratio (pull-down/input).

In the case of “GATGATTGTTCTCCCAGCTGATGAATTGCAGACCTCGAGTAAACAAATTTTCCTAATCTTTCTGTTCAAGCGCCATCTAC”, the binding signal is 0.496 RPM ratio (pull-down/input).

Regarding “GATGATTGTTCTCCCAGCTGATGAATTGTATCTCTCGAGTAAACAAATTTTCCTAATCTTTCTGTTCAAGCGCCATCTAC”, the binding signal is 1.51 RPM ratio (pull-down/input).

Regarding “GATGATTGTTCTCCCAGCTGATGAATTCTTTGCGTCGAGTAAACAAATTTTCCTAATCTTTCTGTTCAAGCGCCATCTAC”, the binding signal is 0.489 RPM ratio (pull-down/input).

As to “GATGATTGTTCTCCCAGCTGATGAATTATGAAATTCGAGTAAACAAATTTTCCTAATCTTTCTGTTCAAGCGCCATCTAC”, the binding signal is 0.632 RPM ratio (pull-down/input).

As to “GATGATTGTTCTCCCAGCTGATGAATTGTCCTTTTCGAGTAAACAAATTTTCCTAATCTTTCTGTTCAAGCGCCATCTAC”, the binding signal is 0.39 RPM ratio (pull-down/input).

On to “GATGATTGTTCTCCCAGCTGATGAATTTGGTAACTCGAGTAAACAAATTTTCCTAATCTTTCTGTTCAAGCGCCATCTAC”, for which the binding signal is 1.38 RPM ratio (pull-down/input).

For the sequence “GATGATTGTTCTCCCAGCTGATGAATTCACTGCTTCGAGTAAACAAATTTTCCTAATCTTTCTGTTCAAGCGCCATCTAC”, the binding signal was 0.345 RPM ratio (pull-down/input).

Take “GATGATTGTTCTCCCAGCTGATGAATTTTATTGTTCGAGTAAACAAATTTTCCTAATCTTTCTGTTCAAGCGCCATCTAC”: the binding signal was 6.02 RPM ratio (pull-down/input).

Consider “GATGATTGTTCTCCCAGCTGATGAATTTATTCTATCGAGTAAACAAATTTTCCTAATCTTTCTGTTCAAGCGCCATCTAC”, for which the binding signal is 0.549 RPM ratio (pull-down/input).

“GATGATTGTTCTCCCAGCTGATGAATTTGCGTCGTCGAGTAAACAAATTTTCCTAATCTTTCTGTTCAAGCGCCATCTAC”: the binding signal is 2.28 RPM ratio (pull-down/input).

On to “GATGATTGTTCTCCCAGCTGATGAATTGAGCATCTCGAGTAAACAAATTTTCCTAATCTTTCTGTTCAAGCGCCATCTAC”, for which the binding signal is 6.26 RPM ratio (pull-down/input).

With “GATGATTGTTCTCCCAGCTGATGAATTTGTTTAGTCGAGTAAACAAATTTTCCTAATCTTTCTGTTCAAGCGCCATCTAC”, the binding signal is 7.22 RPM ratio (pull-down/input).

Consider “GATGATTGTTCTCCCAGCTGATGAATTGCCAAATTCGAGTAAACAAATTTTCCTAATCTTTCTGTTCAAGCGCCATCTAC”, for which the binding signal is 0.453 RPM ratio (pull-down/input).

In the case of “GATGATTGTTCTCCCAGCTGATGAATTCCTGTTTTCGAGTAAACAAATTTTCCTAATCTTTCTGTTCAAGCGCCATCTAC”, the binding signal was 0.929 RPM ratio (pull-down/input).

Take “GATGATTGTTCTCCCAGCTGATGAATTCAGATGTTCGAGTAAACAAATTTTCCTAATCTTTCTGTTCAAGCGCCATCTAC”: the binding signal was 1.06 RPM ratio (pull-down/input).

“GATGATTGTTCTCCCAGCTGATGAATTAGCTGATTCGAGTAAACAAATTTTCCTAATCTTTCTGTTCAAGCGCCATCTAC”: the binding signal was 1.17 RPM ratio (pull-down/input).

Turning to “GATGATTGTTCTCCCAGCTGATGAATTGCCATCATCGAGTAAACAAATTTTCCTAATCTTTCTGTTCAAGCGCCATCTAC”, the binding signal is 1.56 RPM ratio (pull-down/input).

On to “GATGATTGTTCTCCCAGCTGATGAATTGTTTTTTTCGAGTAAACAAATTTTCCTAATCTTTCTGTTCAAGCGCCATCTAC”, for which the binding signal was 4.84 RPM ratio (pull-down/input).

In the case of “GATGATTGTTCTCCCAGCTGATGAATTGTATGTGTCGAGTAAACAAATTTTCCTAATCTTTCTGTTCAAGCGCCATCTAC”, the binding signal was 3.75 RPM ratio (pull-down/input).

On to “GATGATTGTTCTCCCAGCTGATGAATTTGCTGACTCGAGTAAACAAATTTTCCTAATCTTTCTGTTCAAGCGCCATCTAC”, for which the binding signal is 5.1 RPM ratio (pull-down/input).

Turning to “GATGATTGTTCTCCCAGCTGATGAATTATTTTACTCGAGTAAACAAATTTTCCTAATCTTTCTGTTCAAGCGCCATCTAC”, the binding signal was 0.529 RPM ratio (pull-down/input).

As for “GATGATTGTTCTCCCAGCTGATGAATTGTCATCCTCGAGTAAACAAATTTTCCTAATCTTTCTGTTCAAGCGCCATCTAC”, the binding signal was 0.941 RPM ratio (pull-down/input).

In the case of “GATGATTGTTCTCCCAGCTGATGAATTGTTATTGTCGAGTAAACAAATTTTCCTAATCTTTCTGTTCAAGCGCCATCTAC”, the binding signal was 6.63 RPM ratio (pull-down/input).

Take “GATGATTGTTCTCCCAGCTGATGAATTGTTTACCTCGAGTAAACAAATTTTCCTAATCTTTCTGTTCAAGCGCCATCTAC”: the binding signal was 7.12 RPM ratio (pull-down/input).

Values taken from PMC12820563, “FoxP3 forms a head-to-head dimer in vivo and stabilizes its multimerization on adjacent microsatellites”.
